Whole data set: some 110,000 compounds, median “z-score” near -0.1, cut for the highest 2% near 2. What follows is part of a selection rich in the highest values, with near analogues and random picks from the rest. The source made the active and inactive calls.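 Rule for the calls: active = z-score in the third read window above 3 or below -3; inactive = the rest.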

For this test, the target named is Metabotropic glutamate receptor 8 (Rattus norvegicus) (UniProt P70579). As to the kind of experiment: rat mGluR8 modulators via GIRK flux, primary screen, cell-based, thallium flux, HTS (AID 488969). The settings on record: HEK293 rat mGluR8, GIRK (G protein-gated inwardly rectifying potassium channel) thallium flux, FluoZin2; at 10 µM; stronger effect = higher value; submaximal glutamate (EC20) added with thallium.
Metabotropic glutamate receptor 8 (Rattus norvegicus), sequence (P70579 whole entry, looked up): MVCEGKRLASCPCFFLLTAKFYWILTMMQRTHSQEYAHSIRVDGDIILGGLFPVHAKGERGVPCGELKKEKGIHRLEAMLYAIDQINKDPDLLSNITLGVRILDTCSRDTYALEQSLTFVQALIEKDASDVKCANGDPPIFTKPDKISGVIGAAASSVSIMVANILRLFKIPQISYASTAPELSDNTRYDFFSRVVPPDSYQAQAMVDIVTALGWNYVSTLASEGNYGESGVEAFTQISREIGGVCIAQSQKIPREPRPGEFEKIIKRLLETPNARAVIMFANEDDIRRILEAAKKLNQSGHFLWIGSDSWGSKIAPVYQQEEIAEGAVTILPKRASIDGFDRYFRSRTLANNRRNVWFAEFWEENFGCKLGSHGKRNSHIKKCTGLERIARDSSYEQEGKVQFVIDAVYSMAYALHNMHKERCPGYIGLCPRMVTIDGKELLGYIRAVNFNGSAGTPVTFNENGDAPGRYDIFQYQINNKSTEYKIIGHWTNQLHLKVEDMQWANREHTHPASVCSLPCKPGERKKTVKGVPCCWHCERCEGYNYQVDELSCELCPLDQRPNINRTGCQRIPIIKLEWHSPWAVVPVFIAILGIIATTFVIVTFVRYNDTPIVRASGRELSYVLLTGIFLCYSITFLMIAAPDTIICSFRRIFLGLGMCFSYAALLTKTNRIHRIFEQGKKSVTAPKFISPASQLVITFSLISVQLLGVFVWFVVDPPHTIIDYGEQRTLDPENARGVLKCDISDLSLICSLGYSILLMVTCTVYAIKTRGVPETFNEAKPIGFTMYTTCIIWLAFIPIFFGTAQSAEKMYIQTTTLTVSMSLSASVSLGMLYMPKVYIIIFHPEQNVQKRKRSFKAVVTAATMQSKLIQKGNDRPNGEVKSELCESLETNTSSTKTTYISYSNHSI
As to `Cc1noc(C)c1CSc1ccccc1C(=O)Nc1nccs1`, the z-score was 0.618. As for `O=C(NC(=S)N1CCN(c2c(Cl)cccc2[N+](=O)[O-])CC1)c1cccs1`, the figure is -4.63 (active); as for `COc1cc(CNc2ccc(CNc3ncn[nH]3)cc2)ccc1OCc1ccccc1`, -0.026; as for `CCC(N1CCOC1=O)S(=O)(=O)c1ccc(C)cc1` (configuration not stated), -0.148. Compound `CC1CN(C(=O)C2CCCC2)C(C)CN1C(=O)C1CCCC1` (configuration not stated) returned a z-score of 0.888. As for `CC(C)(C)c1ccc(OCc2ccc(C(=O)N/N=C/c3ccc([N+](=O)[O-])cc3)o2)cc1`, the figure is -0.4; as for `CCOC(=O)C1CCC(CNCc2ccc(Cl)cc2)CC1` (configuration not stated), -1.85. On to `CCOC(=O)C(NC(=O)CC)(N1CCc2ccccc2C1)C(F)(F)F` (configuration not stated), for which the z-score is -0.138. As for `CCn1c(SCc2ccc(Cl)cc2Cl)nc2nc3c(cc2c1=O)CCCC3`, the z-score came to -0.163. Consider `O=C(NCCc1ccc(Cl)cc1)Nc1cccc(Cl)c1`, for which the z-score was found to be 0.529. With `CS(=O)(=O)c1ccc2nc(NC(=O)C3C4C=CC(C4)C3C(=O)O)sc2c1` (configuration not stated) the figure was 4.92 (active); with `CCNC(=O)CSc1nc2cc([N+](=O)[O-])ccc2n1-c1cccc(C(F)(F)F)c1`, -0.0324; with `O=C(COC(=O)c1cccs1)c1ccc2c(c1)OCCO2`, -0.579. Regarding `CC(C)c1ccc(OCC(=O)Nc2ccc(OC(F)(F)F)cc2)cc1`, the z-score amounted to -0.173. As to `O=C(Cc1cccs1)Nc1cccnc1`, the z-score is 3.36 (active). Regarding `CN(C)C(=O)CN(c1ccc2c(c1)OCO2)S(C)(=O)=O`, the z-score was -0.0253. In the case of `COc1cc2c(cc1OC)CN(C(=O)C(C)(C)C)CC2`, the z-score is -0.104. With `COC(=O)c1cccc(NC(=S)Nc2cccc(Cl)c2Cl)c1` the figure was 2.5; with `O=C(Nc1ccc2[nH]c(=S)sc2c1)c1ccccc1`, 11.9 (active); with `CC1CCC(C(=O)NC(C(=O)N2CCc3ccccc3C2)C(C)C)CC1` (configuration not stated), -0.269. With `CN1C(=O)c2ccccc2N(C)C1c1cccs1` (configuration not stated) the figure was -1.51; with `N#Cc1cn(-c2ccccc2)nc1-c1cc2ccccc2oc1=O`, -0.0371. As for `CCOC(=O)N1CCN(Cc2nc(N)nc(Nc3ccc(OCC)cc3)n2)CC1`, the figure is -0.27.

For `COc1cc2c(cc1OC)CN(S(C)(=O)=O)CC2`, the z-score was 0.0161. The compound `O=C(NCc1ccco1)c1ccc(COc2cc(Cl)ccc2Cl)cc1` showed a z-score of 0.104. With `COc1ccc(-c2ccc(CCC(=O)O)n2C(C)C)cc1`, the z-score came out at -0.109. As to `CC(=O)NCC(=O)N(c1ccccc1)C1(C(=O)NC2CCCCC2)CCCCC1`, the z-score is 0.432.

`CCCCN1CCc2[nH]c(=S)[nH]c(=O)c2C1` yielded a z-score of -0.178.

`COc1ccc(OCCCN2CCCC(C)C2)cc1` (configuration not stated) had a z-score of 0.314. `CCc1ccccc1N(C)C(=O)CCc1nc(-c2ccc(C)cc2)no1`: the z-score came out at 2.44. With `COCCCNC(=O)c1ccc2c(=O)n(CC3CCCO3)c(=S)[nH]c2c1` (configuration not stated) the figure was 0.247; with `O=C(N/N=C/c1ccccn1)c1ccc(Br)cc1`, 1.82.

For the origin of these results see PubChem BioAssay AID488969 (Vanderbilt High Throughput Screening Facility, 2010).
